# Laboratory results published in paper PMC7862700, “An all-to-all approach to the identification of sequence-specific readers for epigenetic DNA modifications on cytosine”.
# Columns and labels:
# Experiment in all cases: DAPPL (digital affinity profiling via proximity ligation, sequencing); 10 mM Tris-HCl pH 7.5, 50 mM NaCl, 1 mM DTT, 4% glycerol, room temperature, 30 min; GST-TFs on glutathione beads, 16-mer random dsDNA library, 0.1% formaldehyde crosslink after washing; high values mean tight binding
# FEV = target: T1, FEV (Homo sapiens, UniProt Q99581 1-238); conditions: protein: recombinant; tags: N-terminal GST; dsDNA, one strand shown
# T1 sequence: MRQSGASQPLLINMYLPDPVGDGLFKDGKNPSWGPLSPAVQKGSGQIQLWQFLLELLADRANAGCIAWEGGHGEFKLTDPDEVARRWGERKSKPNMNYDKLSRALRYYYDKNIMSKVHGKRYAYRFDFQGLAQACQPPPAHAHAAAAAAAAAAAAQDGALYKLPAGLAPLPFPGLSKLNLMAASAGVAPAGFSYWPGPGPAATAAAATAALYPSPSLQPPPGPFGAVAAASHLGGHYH
# How it was run: (§1)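 Pools were built from human transcription factors expressed in yeast as GST fusions, captured on glutathione beads and DNA-barcoded, along with a tag-only sample. Incubation with 200 nmole of a 16-mer random double-stranded DNA library lasted 30 min at room temperature in Tris/NaCl/DTT/glycerol buffer, and was followed by washing, 0.1% formaldehyde crosslinking, proximity ligation, PCR amplification and Illumina NextSeq500 sequencing. Binding signal is the quotient of each hexamer's read frequency for a factor and its frequency for the tag-only sample.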
# ETV5 = ETV5 (Homo sapiens, UniProt P41161 1-510); conditions: protein: recombinant; tags: N-terminal GST; dsDNA, one strand shown
# ETV5, sequence (P41161 whole entry): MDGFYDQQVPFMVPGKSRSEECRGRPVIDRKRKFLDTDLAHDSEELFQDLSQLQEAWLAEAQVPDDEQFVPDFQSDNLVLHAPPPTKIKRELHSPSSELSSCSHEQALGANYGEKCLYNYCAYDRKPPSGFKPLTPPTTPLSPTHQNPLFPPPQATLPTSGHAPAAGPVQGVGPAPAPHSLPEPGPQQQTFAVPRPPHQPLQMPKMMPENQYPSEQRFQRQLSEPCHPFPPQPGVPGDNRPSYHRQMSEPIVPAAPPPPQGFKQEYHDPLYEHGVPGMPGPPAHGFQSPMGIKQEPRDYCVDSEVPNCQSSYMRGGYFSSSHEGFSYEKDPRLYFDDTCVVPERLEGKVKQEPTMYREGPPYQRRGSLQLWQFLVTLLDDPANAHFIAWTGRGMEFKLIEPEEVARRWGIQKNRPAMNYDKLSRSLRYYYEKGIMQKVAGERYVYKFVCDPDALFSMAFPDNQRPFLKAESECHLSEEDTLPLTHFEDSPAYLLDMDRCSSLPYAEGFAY
# How it was run: as §1
# HSF1 = HSF1 (Homo sapiens, UniProt Q00613 1-529); conditions: protein: recombinant; tags: N-terminal GST; chain copies: 3; dsDNA, one strand shown
# HSF1, sequence (Q00613 whole entry): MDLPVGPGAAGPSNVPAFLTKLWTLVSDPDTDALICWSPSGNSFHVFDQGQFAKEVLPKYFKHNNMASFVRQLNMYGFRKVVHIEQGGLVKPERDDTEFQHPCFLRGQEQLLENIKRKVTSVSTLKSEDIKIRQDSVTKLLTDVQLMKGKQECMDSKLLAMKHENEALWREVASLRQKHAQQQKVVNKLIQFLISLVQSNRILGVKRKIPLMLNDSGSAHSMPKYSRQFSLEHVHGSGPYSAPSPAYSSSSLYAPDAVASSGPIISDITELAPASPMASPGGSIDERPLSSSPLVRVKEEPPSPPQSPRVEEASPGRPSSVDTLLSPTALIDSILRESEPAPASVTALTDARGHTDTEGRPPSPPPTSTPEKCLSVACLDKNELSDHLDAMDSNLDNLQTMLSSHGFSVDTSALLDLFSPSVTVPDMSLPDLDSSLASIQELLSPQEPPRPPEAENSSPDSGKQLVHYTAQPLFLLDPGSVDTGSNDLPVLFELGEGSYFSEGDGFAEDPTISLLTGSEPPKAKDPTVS
# How it was run: as §1
# SPIC = target: T2, SPIC (Homo sapiens, UniProt Q8N5J4 1-248); conditions: protein: recombinant; tags: N-terminal GST; dsDNA, one strand shown
# T2 sequence: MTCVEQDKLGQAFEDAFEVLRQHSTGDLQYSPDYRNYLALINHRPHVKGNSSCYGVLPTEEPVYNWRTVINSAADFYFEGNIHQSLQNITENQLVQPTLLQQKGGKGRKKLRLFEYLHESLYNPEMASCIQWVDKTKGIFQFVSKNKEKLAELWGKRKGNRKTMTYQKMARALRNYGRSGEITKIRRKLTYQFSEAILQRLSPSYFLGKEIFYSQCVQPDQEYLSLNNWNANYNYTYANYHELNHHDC
# How it was run: as §1
# ELF4 = ELF4 (Homo sapiens, UniProt Q99607 1-663); conditions: protein: recombinant; tags: N-terminal GST; dsDNA, one strand shown
# ELF4, sequence (Q99607 whole entry): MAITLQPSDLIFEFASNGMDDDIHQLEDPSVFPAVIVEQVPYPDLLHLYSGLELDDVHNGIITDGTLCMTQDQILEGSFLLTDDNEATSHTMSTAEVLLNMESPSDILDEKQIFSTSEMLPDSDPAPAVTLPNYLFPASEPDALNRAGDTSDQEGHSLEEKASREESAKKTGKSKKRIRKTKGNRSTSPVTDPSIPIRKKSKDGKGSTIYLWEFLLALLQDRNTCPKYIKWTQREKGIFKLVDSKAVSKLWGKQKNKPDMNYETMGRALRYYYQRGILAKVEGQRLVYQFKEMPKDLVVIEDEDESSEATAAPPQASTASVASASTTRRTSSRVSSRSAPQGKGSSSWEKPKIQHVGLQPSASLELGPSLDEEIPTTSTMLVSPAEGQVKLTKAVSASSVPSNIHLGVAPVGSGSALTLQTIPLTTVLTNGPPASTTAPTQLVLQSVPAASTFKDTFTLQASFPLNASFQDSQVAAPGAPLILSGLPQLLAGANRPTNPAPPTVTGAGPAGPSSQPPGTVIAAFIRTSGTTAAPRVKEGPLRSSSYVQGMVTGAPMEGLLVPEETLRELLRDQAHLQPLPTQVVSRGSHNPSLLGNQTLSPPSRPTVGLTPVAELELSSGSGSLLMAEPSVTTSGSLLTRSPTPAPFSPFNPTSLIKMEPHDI
# How it was run: as §1
# ELK4 = target: T3, ELK4 (Homo sapiens, UniProt P28324-2 1-405); conditions: protein: recombinant; tags: N-terminal GST; dsDNA, one strand shown
# T3 sequence: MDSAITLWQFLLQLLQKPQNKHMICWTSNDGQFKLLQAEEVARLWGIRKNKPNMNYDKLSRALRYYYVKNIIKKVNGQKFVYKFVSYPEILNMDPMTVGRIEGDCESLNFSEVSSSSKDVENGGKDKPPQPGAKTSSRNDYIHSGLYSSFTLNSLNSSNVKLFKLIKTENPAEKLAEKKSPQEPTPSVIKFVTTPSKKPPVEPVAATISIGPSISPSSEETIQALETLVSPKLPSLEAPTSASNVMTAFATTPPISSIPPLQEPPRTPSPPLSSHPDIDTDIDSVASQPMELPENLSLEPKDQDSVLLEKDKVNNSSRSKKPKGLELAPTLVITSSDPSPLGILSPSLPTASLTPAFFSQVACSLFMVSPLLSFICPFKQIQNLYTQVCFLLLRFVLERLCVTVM
# How it was run: as §1
# ETV2 = target: T4, ETV2 (Homo sapiens, UniProt O00321 1-342); conditions: protein: recombinant; tags: N-terminal GST; dsDNA, one strand shown
# T4 sequence: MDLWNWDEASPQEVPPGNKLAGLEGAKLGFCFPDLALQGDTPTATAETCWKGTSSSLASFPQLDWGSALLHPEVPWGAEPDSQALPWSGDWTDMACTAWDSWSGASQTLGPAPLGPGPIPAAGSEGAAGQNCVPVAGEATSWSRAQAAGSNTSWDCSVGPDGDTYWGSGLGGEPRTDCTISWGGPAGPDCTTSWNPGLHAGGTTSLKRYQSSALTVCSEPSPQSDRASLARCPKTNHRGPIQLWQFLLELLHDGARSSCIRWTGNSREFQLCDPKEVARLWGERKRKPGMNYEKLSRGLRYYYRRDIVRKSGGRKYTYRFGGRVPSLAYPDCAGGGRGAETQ
# How it was run: as §1
# ELF3 = target: T5, ELF3 (Homo sapiens, UniProt P78545 1-371); conditions: protein: recombinant; tags: N-terminal GST; dsDNA, one strand shown
# T5 sequence: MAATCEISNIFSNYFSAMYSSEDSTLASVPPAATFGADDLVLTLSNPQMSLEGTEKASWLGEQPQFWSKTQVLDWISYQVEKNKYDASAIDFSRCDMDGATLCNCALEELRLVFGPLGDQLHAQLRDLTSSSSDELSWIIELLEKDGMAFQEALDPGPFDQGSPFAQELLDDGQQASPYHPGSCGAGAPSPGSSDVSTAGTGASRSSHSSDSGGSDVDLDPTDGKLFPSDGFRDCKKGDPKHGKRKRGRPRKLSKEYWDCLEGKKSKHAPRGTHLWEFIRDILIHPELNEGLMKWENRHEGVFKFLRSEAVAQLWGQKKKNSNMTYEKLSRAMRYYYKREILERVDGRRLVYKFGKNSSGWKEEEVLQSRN
# How it was run: as §1
# CRX = CRX (Homo sapiens, UniProt O43186 1-299); conditions: protein: recombinant; tags: N-terminal GST; dsDNA, one strand shown
# CRX, sequence (O43186 whole entry): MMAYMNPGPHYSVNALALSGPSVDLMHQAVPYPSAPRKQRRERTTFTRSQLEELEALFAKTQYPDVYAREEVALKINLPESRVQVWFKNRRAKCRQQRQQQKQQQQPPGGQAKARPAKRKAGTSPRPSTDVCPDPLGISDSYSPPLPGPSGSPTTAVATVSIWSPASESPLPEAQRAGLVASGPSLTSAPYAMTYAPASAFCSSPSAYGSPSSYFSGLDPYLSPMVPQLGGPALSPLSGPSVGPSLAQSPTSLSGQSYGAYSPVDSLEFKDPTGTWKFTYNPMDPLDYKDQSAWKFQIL
# How it was run: as §1
# ETV1 = ETV1 (Homo sapiens, UniProt P50549 1-477); conditions: protein: recombinant; tags: N-terminal GST; dsDNA, one strand shown
# ETV1, sequence (P50549 whole entry): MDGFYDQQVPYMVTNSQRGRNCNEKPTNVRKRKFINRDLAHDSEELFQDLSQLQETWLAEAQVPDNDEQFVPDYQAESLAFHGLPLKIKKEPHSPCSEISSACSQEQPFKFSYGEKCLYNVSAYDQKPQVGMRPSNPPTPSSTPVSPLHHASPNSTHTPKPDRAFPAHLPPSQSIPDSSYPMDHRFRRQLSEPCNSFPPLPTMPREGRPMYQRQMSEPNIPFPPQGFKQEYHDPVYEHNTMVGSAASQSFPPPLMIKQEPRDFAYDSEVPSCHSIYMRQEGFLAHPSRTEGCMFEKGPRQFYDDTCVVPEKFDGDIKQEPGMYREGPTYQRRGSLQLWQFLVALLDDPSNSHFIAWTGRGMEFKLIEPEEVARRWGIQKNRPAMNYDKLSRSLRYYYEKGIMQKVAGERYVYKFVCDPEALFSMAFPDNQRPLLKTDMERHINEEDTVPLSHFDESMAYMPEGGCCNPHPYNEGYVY
# How it was run: as §1
# ERF = target: T6, ERF (Homo sapiens, UniProt P50548 1-548); conditions: protein: recombinant; tags: N-terminal GST; dsDNA, one strand shown
# T6 sequence: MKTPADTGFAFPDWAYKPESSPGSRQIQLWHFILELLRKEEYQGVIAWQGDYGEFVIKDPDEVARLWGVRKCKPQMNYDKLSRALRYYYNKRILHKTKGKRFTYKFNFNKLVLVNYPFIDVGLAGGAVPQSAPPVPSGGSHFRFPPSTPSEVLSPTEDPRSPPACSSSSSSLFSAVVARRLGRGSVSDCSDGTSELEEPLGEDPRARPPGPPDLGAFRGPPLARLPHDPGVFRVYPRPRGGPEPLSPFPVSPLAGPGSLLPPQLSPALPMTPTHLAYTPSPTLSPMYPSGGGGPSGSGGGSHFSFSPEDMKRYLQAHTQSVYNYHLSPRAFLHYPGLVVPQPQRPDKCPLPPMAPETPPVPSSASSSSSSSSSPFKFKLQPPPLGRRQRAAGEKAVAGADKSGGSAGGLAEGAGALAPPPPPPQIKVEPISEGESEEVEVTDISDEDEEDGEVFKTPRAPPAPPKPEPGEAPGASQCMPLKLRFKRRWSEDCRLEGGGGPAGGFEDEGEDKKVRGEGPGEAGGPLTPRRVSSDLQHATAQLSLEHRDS
# How it was run: as §1
# ETV3L = target: T7, ETV3L (Homo sapiens, UniProt Q6ZN32 1-361); conditions: protein: recombinant; tags: N-terminal GST; dsDNA, one strand shown
# T7 sequence: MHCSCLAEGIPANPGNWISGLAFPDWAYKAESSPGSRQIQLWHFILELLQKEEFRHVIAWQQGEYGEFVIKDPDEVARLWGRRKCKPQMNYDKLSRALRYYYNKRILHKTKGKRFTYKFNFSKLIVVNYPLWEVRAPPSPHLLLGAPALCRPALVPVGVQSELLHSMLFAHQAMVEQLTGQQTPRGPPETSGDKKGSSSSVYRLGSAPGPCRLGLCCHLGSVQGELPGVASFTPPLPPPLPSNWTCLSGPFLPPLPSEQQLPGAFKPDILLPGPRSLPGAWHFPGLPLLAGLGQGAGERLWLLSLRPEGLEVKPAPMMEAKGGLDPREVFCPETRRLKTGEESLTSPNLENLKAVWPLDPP
# How it was run: as §1
# ETS2 = target: T8, ETS2 (Homo sapiens, UniProt P15036 1-469); conditions: protein: recombinant; tags: N-terminal GST; dsDNA, one strand shown
# T8 sequence: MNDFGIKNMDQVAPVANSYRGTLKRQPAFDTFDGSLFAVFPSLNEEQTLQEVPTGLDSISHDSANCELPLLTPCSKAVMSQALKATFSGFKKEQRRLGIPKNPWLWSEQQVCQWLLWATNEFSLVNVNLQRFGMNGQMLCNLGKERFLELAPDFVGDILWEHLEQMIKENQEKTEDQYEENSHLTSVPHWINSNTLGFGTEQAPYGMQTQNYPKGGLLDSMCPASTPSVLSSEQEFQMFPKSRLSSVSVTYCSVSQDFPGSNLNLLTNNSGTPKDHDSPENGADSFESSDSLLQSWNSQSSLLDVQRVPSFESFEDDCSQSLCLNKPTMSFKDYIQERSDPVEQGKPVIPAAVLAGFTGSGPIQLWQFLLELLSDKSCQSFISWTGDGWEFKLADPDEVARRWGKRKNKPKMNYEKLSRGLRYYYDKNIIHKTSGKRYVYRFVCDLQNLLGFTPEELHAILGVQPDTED
# How it was run: as §1
# SPDEF = target: T9, SPDEF (Homo sapiens, UniProt O95238 1-335); conditions: protein: recombinant; tags: N-terminal GST; dsDNA, one strand shown
# T9 sequence: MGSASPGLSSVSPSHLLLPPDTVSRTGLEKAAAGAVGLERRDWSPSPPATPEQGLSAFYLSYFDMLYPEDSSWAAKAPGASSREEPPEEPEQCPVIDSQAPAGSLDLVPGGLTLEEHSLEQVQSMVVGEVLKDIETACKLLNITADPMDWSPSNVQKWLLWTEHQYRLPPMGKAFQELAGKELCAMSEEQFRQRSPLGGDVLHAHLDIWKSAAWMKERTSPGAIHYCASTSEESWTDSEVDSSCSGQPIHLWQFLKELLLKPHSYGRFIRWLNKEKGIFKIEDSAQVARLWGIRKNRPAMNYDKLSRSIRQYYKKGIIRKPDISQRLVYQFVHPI
# How it was run: as §1
# ETV7 = target: T10, ETV7 (Homo sapiens, UniProt Q9Y603 1-341); conditions: protein: recombinant; tags: N-terminal GST; dsDNA, one strand shown
# T10 sequence: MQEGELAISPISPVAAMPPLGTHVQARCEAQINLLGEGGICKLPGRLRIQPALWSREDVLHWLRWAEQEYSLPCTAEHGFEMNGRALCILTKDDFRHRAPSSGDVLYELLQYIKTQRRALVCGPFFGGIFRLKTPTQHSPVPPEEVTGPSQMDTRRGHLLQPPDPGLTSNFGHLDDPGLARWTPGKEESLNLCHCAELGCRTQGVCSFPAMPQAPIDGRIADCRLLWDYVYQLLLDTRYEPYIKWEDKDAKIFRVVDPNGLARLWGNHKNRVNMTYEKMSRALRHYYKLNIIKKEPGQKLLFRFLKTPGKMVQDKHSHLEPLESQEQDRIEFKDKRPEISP
# How it was run: as §1
# ELF5 = target: T11, ELF5 (Homo sapiens, UniProt Q9UKW6-2 1-255); conditions: protein: recombinant; tags: N-terminal GST; dsDNA, one strand shown
# T11 sequence: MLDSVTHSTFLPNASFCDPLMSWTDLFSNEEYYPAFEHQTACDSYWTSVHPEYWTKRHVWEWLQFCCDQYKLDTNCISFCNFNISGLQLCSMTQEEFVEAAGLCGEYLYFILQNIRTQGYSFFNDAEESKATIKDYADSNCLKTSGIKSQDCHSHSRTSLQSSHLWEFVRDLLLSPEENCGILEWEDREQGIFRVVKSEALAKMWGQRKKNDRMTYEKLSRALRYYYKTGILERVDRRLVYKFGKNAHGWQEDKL
# How it was run: as §1
# ETV3 = target: T12, ETV3 (Homo sapiens, UniProt P41162-2 1-143); conditions: protein: recombinant; tags: N-terminal GST; dsDNA, one strand shown
# T12 sequence: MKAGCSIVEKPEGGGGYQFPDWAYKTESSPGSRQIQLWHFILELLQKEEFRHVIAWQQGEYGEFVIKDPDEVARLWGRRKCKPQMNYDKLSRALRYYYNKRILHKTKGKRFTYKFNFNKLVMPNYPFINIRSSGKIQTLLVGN
# How it was run: as §1
# ETV6 = ETV6 (Homo sapiens, UniProt P41212 1-452); conditions: protein: recombinant; tags: N-terminal GST; dsDNA, one strand shown
# ETV6, sequence (P41212 whole entry): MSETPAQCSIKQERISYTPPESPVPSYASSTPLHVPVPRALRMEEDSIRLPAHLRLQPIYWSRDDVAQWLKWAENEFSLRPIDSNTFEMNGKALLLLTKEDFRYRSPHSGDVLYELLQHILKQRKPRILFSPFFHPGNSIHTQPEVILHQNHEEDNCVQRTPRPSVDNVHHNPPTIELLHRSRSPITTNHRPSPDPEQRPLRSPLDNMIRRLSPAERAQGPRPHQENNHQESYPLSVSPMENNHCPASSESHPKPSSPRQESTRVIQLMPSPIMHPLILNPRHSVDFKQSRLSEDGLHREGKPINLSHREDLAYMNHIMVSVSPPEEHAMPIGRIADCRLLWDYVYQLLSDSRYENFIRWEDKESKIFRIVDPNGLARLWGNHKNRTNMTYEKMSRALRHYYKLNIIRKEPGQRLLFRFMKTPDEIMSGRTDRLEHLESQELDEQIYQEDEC
# How it was run: as §1
sequence,measurement,setting,value
ATCTCT,binding signal,FEV,"1.29 fold enrichment (6-mer frequency, TF over GST control)"
same,binding signal,ETV5,"1.29 fold enrichment (6-mer frequency, TF over GST control)"
same,binding signal,HSF1,"1.63 fold enrichment (6-mer frequency, TF over GST control)"
same,binding signal,SPIC,"1.45 fold enrichment (6-mer frequency, TF over GST control)"
same,binding signal,ELF4,"1.26 fold enrichment (6-mer frequency, TF over GST control)"
same,binding signal,ELK4,"1.44 fold enrichment (6-mer frequency, TF over GST control)"
same,binding signal,ETV2,"1.33 fold enrichment (6-mer frequency, TF over GST control)"
same,binding signal,ELF3,"1.26 fold enrichment (6-mer frequency, TF over GST control)"
same,binding signal,CRX,"1.85 fold enrichment (6-mer frequency, TF over GST control)"
same,binding signal,ETV1,"1.23 fold enrichment (6-mer frequency, TF over GST control)"
same,binding signal,ERF,"1.38 fold enrichment (6-mer frequency, TF over GST control)"
same,binding signal,ETV3L,"1.27 fold enrichment (6-mer frequency, TF over GST control)"
same,binding signal,ETS2,"1.29 fold enrichment (6-mer frequency, TF over GST control)"
same,binding signal,SPDEF,"1.18 fold enrichment (6-mer frequency, TF over GST control)"
same,binding signal,ETV7,"1.14 fold enrichment (6-mer frequency, TF over GST control)"
same,binding signal,ELF5,"1.25 fold enrichment (6-mer frequency, TF over GST control)"
same,binding signal,ETV3,"1.25 fold enrichment (6-mer frequency, TF over GST control)"
same,binding signal,ETV6,"1.27 fold enrichment (6-mer frequency, TF over GST control)"
